Over roughly 2,700 sequences, “arbitrary fluorescence units” has its median near 4,100; the highest 2% begin near 54,000. This excerpt belongs to a sample that is enriched for the highest values.
target: T1, ETS1 (UniProt P14921); experiment: ETS1 binding intensity (PBM fluorescence) (arbitrary fluorescence units); higher = stronger binding; conditions: ETS1 concentration 10 nM
T1 sequence: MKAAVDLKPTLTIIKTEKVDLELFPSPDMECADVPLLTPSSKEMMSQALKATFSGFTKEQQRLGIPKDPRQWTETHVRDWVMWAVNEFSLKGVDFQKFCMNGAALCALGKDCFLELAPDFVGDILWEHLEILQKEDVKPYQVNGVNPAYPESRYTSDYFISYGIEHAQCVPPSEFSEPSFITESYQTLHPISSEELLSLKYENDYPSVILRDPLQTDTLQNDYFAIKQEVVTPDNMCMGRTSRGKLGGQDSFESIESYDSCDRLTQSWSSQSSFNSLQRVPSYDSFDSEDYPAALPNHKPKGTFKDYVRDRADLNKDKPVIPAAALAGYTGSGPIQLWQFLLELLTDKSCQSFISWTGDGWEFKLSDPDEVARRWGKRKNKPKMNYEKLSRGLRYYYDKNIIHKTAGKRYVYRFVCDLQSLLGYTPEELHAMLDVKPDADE
Protocol: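 gcPBM on wild-type 36-bp genomic probes with two neighbouring ETS1 sites (4-24 bp apart). Recombinant human ETS1 (10 nM) was detected with anti-ETS1 antibody fluorescence. Values are medians over 3 replicate spots. The probes sit in constant array flanks that are not printed.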

| Sequence | ETS1 binding intensity |
| --- | --- |
| ATGCAGAAAGTGGGAAGTGAGGAAATGAGGGCAGCG | 232 |
| TGCCACCACACCAGGATGCTTCCGTCTTTGAAGGCA | 1030 |
| CGTGAGCGGAAGCGGCGCCATTCGTCTTCCGAGCGC | 6670 |
| CGGCGGCTGCCGGAAAGCCACTTCCGGCCTGCTCCA | 25400 |
| ACAACTTCCTGTTACACAAGACAGGTATTTCCTCAT | 59800 |
| TCGGCCACTTCCGGCGCGCGGGGCGGAAAGCGGGCG | 75800 |
| TCGGGCCCTGGCTTCCGTCACTTCCGCCCGTGCCTG | 14700 |
| GATGACCTGCCATTTCCCCAGGAAAGCTGAGACCCC | 201 |
| CGGCGTCAGCGGAACGGGCGGCTTCCGGCCGCGGCG | 8120 |
| CCTGGCCGGAAACTGAGCCGTTCACTTCCGCCACCA | 14000 |
| TCAACATCCTGCTTCTCAGGGCACCACAGGAAATGT | 36600 |
| GCGGTTACTTCCGGTCACTTTCGCCGGAACCTGACT | 86200 |
| TCCGCGTCCCCACATCCTCCGGATGCCCAGCGGTTG | 1980 |
| GGGCACTTCCGGGGCCGGCGCCCAGAGTTCCGGGAG | 46800 |
| GCGCCGCCTCAGTTCCGCGGCTTCCGGCCACAGAGT | 8030 |
| CGGCCCTTCCATTTCCTGCCTTCCTGCCTGCATTTG | 24200 |
| TGCTAAACTTCCCTGGGCCCCATCAGGAAATGTGAA | 185 |
| CATCCTTGGCATTTCCTCTGAGGAAGCTCGCACCCC | 3550 |
| TGCCAAGTTACACTTCCTGTTTCCTCTCTGTGTGCC | 31700 |
| TTCATTTCCGGCGGCGGAGGCGGCAGTTTCCTAAGC | 73000 |
| CGCCATACCTGGCTTCCGCTTCCGGTGGCTTCTCGT | 28200 |
| GCCCGAGCCGCTTCCGGGTACTTCCGGCGGCCGCGG | 39600 |
| AGCCCAAGCGCGGAAGAGGGCGGAAGGAGAACCCCT | 240 |

Source: the supplement of paper PMC10681739
